# Key:
# Experiment in all cases: PBM binding z-score (relative to random genomic background probes); higher = stronger binding; sequences stand for … in GC…GCGATTGACAGCGTAGAATGAAGG
# [1] = test system: PPARg:RXRa DBDmut IVT, anti-RXR (DBD mutation: RXRa K156A/R161A, NR concentration 270 nM, RXRa partner concentration 90 nM)
# How it was run: (§1)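 Binding z-scores take random background probes as their reference. They come from custom Agilent 4×180K protein-binding microarrays incubated 1 h with ligand-free nuclear receptor dimers, with antibodies against each partner (one per run) detecting binding. Scanned fluorescence was regression-normalized.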
# [2] = test system: PPARg:RXRa IVT, anti-PPARg (NR concentration 270 nM, RXRa partner concentration 90 nM)
# How it was run: as §1
# [3] = test system: PPARg DBDmut:RXRa IVT, anti-PPARg (DBD mutation: PPARg1 K132A/R137A, NR concentration 270 nM, RXRa partner concentration 90 nM)
# How it was run: as §1
# [4] = test system: PPARg DBDmut IVT, anti-PPARg (DBD mutation: PPARg1 K132A/R137A, NR concentration 270 nM)
# How it was run: as §1
# [5] = test system: PPARg homodimer (NR concentration 180 nM)
# How it was run: as §1
# [6] = test system: PXR:RXRa (NR concentration 270 nM, RXRa partner concentration 90 nM)
# How it was run: as §1
# [7] = test system: PXR homodimer (NR concentration 270 nM)
# How it was run: as §1
# [8] = test system: RARa:RXR (NR concentration 270 nM, RXRa partner concentration 90 nM)
# How it was run: as §1
# [9] = test system: RARa homodimer (NR concentration 270 nM)
# How it was run: as §1
# [10] = test system: RARb:RXRa (NR concentration 270 nM, RXRa partner concentration 90 nM)
# How it was run: as §1
Sequence,PBM binding z-score [1],PBM binding z-score [2],PBM binding z-score [3],PBM binding z-score [4],PBM binding z-score [5],PBM binding z-score [6],PBM binding z-score [7],PBM binding z-score [8],PBM binding z-score [9],PBM binding z-score [10]
ATCTGTAGGTAAAGTTCAGTGAAAGATCGATAGA,1.48,2.2,1.04,0.902,1.06,1.41,1.84,0.99,0.559,2.53
TAGAGTAGGTTAGGGGCATTCAGAATGGCGTCGA,2.77,3.28,1.38,0.566,1.85,1.08,1.72,0.913,1.66,1.81
TCTATTTGTTGAAGGGCAACCGACGAGTCCGTTT,2.54,1.08,1.34,1.56,1.38,1,1.16,0.596,2.02,1.68
AATACAGGGTCACTAGGCCAGAGTCGGTACGAAT,4.04,5.73,1.74,1.6,2.69,3.08,0.172,4.13,1.14,4.1
AGTCACAGTTCAGGACGAGGTAACGTAAAGCACG,-0.095,0.996,0.513,0.376,0.443,1.13,0.45,1.52,0.51,2.08
ATCTCCAGGTAACCAAGTTCAGTGAATGCCGAAC,0.934,1.52,0.875,0.957,0.841,2.24,2.55,0.649,0.534,0.985
TCTCGGAGGACACGAAAGGTTAGAGCTCGACATC,1.49,0.57,-0.609,-0.116,0.402,0.853,-0.519,1.52,0.215,2.48
CATGCTAGGTCAATGGTCAGCTAAAGCAGCTCGC,3.11,3.53,-0.274,-0.0398,1.14,0.721,-0.406,1.82,-0.113,3.87
CATACAGGGTCAGCTAGGCCAGAGTCGGGACGGC,1.33,2.55,0.623,0.297,2.62,2.15,-0.0453,3.26,0.539,4.13
ATACCAAGGTGATCGTGAGGTCGTCGATACTAAC,0.722,1.25,0.727,0.964,0.798,2.36,0.524,1.84,0.592,1.3
GCTGCGAGGTCAGGTTGGTCAGCTAACGGGTACG,1.82,2.38,-0.42,-0.641,2.28,3.29,0.452,3.39,0.367,4.51
GGAAAGAGGGCATTCGAGTTGATAGCATGGCGAT,2.82,1.52,0.272,0.297,0.828,4.41,1.31,1.75,0.298,2.24
